An excerpt weighted towards active compounds, which were near 2.4% of everything screened.
NadD inh: inhibitors of Staphylococcus aureus NadD; purified NadD enzyme, colorimetric absorbance read-out; inhibition, % at 20 µM; 360,000 tested, 0.78% active; AID 602399; in the data active = inhibition above about 26%
PREPL inhibitor: inhibits the human prolyl oligopeptidase-like enzyme | recombinant PREPL, fluorescence polarization activity-based probe | inhibition, % at 5.96 µM | 320,000 tested, 0.68% active | AID 2751; in the data active = inhibition above about 43%;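 also: 0% = enzyme with DMSO and 100% = wells lacking enzyme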
PP1 counter: counter-screen for PP5 inhibitors: inhibitors of human PP1-alpha | P62136 | inhibition, % at 6.7 µM | purified PP1alpha, OMFP fluorescence | 320,000 tested, 0.9% active | AID 2235;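 active = inhibition above the mean inhibition of all tested compounds plus 3 SD, computed separately for each screening campaign, cut at about 15% in these data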
PP5 inh: inhibitors of human protein phosphatase 5 (PP5); P53041; 320,000 tested, 0.18% active; purified PP5c, OMFP substrate fluorescence; inhibition, % at 6.7 µM;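 active = inhibition above the campaign's mean inhibition across all tested compounds plus 3 SD, cut at about 9.5% in these data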;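 also: 0% = DMSO only and 100% = 100 µM cantharidin control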
Target sequence (P53041 whole entry, looked up): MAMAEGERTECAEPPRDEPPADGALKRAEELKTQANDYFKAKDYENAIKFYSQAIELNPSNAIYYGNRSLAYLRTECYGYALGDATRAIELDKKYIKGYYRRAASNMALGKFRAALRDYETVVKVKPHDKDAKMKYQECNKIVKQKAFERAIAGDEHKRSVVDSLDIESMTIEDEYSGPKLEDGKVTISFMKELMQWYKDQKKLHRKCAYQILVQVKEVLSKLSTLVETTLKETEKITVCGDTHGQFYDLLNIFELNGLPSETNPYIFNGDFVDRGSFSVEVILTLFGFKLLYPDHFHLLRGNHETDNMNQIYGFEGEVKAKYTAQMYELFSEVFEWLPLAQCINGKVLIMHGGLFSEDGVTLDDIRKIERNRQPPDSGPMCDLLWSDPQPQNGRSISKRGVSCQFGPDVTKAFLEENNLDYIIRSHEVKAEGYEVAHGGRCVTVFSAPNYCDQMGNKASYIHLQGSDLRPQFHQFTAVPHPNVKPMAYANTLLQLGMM
Rpn11 block: blocks the human proteasome subunit Rpn11; O00487; human 26S proteasome, Ub4-pepOG fluorescence polarization; 20S core pre-blocked with epoxomicin; inhibition, % at 20 µM; 360,000 tested, 0.59% active; AID 588493;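 active = inhibition at 20 µM, scaled to each plate's controls, above about 33%, limit read from the data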
Numbers without * were called inactive; · = no result given.

SMILES	NadD inh	PREPL inhibitor	PP1 counter	PP5 inh	Rpn11 block
CC(C)(C)c1ccc(OCC(=O)N/N=C/c2ccc(N3CCOCC3)cc2)cc1	-1	65*	-2	7	6
COc1ccc(C(C)(O)c2nc(-c3cccc(C(F)(F)F)c3)cs2)cc1 (centres undefined)	-14	·	·	·	5
CCC1NC(=O)c2cc3ccccc3cc2-n2c1nc1cc(OC)c(OC)cc1c2=O (centres undefined)	-8	·	·	·	7
CC(=O)C[C@H](O)CC(=O)[C@@H]1OC(=O)CCCCCCc2ccccc21	-3	18	2	5	-1
Cc1ccc(CN2CC(C(=O)Nc3nnc(SCc4c(Cl)cccc4Cl)s3)CC2=O)cc1 (centres undefined)	-2	-12	16*	4	1
COc1ccc(C(=O)Nc2nc(-c3ccc([N+](=O)[O-])cc3)c(-c3ccc(OC)cc3)s2)cc1	19	-7	-8	1	61*
CCc1nnc(NS(=O)(=O)c2ccc(NC(=O)c3ccccc3)cc2)s1	1	-5	3	0	-3
CN1CCN(c2nc(C(N)=O)cc(-c3ccccc3)n2)CC1	0	6	-1	1	39*
C=CCn1c2ccccc2c(=O)c2cc(C#Cc3ccsc3)ccc21	·	3	17*	2	·
O=C(O)CCn1cc(/C=C2\NC(=S)N(c3ccccc3)C2=O)c(-c2ccc(Br)cc2)n1	-5	-3	5	-1	3
CCCCc1cc(=O)oc2c(C)c(OCC(=O)N3C[C@H]4C[C@@H](C3)c3cccc(=O)n3C4)ccc12	4	-11	17*	5	-1
C[C@H]1c2cccc(O)c2C(O)=C2C(=O)[C@]3(O)C(O)=C(C(N)=O)C(=O)[C@@H](N(C)C)C3[C@@H](O)C21 (some centres undefined)	1	2	2	4	-7
Cc1ccc(NC(=S)NNc2ccc([N+](=O)[O-])cc2S(=O)(=O)Nc2ccccc2C(=O)O)cc1C	13	17	17*	10	29
NC(=O)CC(NC(=O)Cc1ccc(Br)cc1)c1ccc(NCc2ccc(F)c(F)c2)c([N+](=O)[O-])c1 (centres undefined)	-1	-39	17*	5	12
CCCOc1cccc(C2C(C(=O)c3cc4ccccc4o3)=C(O)C(=O)N2c2cc(C)on2)c1 (centres undefined)	15	11	26*	4	13
CCOC(=O)c1c(Nc2ccccc2)sc(/C=C2\C=Nc3ccccc32)c1O	25	33	9	2	2
O=C(Nc1ccn(CCOC(=O)c2ccccc2)c(=O)n1)c1ccccc1	0	·	·	·	-3
CCc1cc(C(=O)NCC(c2ccco2)N2CCCCC2)sc1C (centres undefined)	-1	7	-1	3	11
O=C(NCCO)Nc1ccc2nc(-c3ccco3)c(-c3ccco3)nc2c1	·	42	47*	-2	·
Cc1cccc(N2CCN(C(=O)C3CCN(c4ncnc5c4nc4n5CCCCC4)CC3)CC2)c1C	-5	40	9	1	2
O=c1[nH]c(C2CCN(S(=O)(=O)c3ccccc3)CC2)nc2c1nnn2Cc1c(F)cccc1Cl	25	0	12	2	-12
O=c1[nH]c(C2CCN(S(=O)(=O)c3ccccc3C(F)(F)F)CC2)nc2c1nnn2Cc1cccc(F)c1	7	2	16*	1	-6
O=C(Cn1cnc2c(nnn2Cc2ccc(F)cc2)c1=O)NCc1ccccc1	-3	-1	0	-4	0
C=CCn1c2ccccc2c(=O)c2cc(C#Cc3ccccn3)ccc21	2	1	5	2	6
C#CCOCCOCCOCCNc1nc(N2CCN(C(=O)CCCCCCCCCCNC(=O)[C@H](CO)n3cc(CCCSC)nn3)CC2)nc(N2CCN(C(=O)CCCCCCCCCCNC(=O)[C@H](CCCCN)n3cc(C[C@@H](C)CC)nn3)CC2)n1	·	29	51*	5	·
SMILES	NadD inh	PREPL inhibitor	PP1 counter	PP5 inh	Rpn11 block
O=C(Nc1ccc(Cl)c(Cl)c1)Nc1nccs1	-5	-12	18*	7	-1
Cc1ccc(/C=C/C2=Cc3c(sc(NC(=O)CSc4n[nH]c(N)n4)c3C#N)C(C)(C)C2)o1	·	4	57*	-8	·
CCCOc1ccc(/C=N/NC(=O)CSCc2ccc([N+](=O)[O-])cc2)cc1OCC	0	-4	4	2	2
COc1ccc(-c2n[nH]c(C)c2-c2ccc(Cl)cc2)c(O)c1	-2	-5	-1	9	-10
O=C1NC[C@H](Cc2ccccc2)N(C[C@@H]2CCCN2C[C@H](Cc2ccccc2)N2C[C@H](Cc3ccccc3)N(CC3CCCCC3)C(=O)C2=O)C1=O	22	·	·	·	8
Cc1ccc(S(=O)(=O)N2CCCCC2CCNC(=O)C(=O)NCC2CCCO2)cc1 (centres undefined)	-3	-2	17*	1	-2
Clc1ccc(C2=NCCN2)cc1	-3	15	-4	3	6
O=c1c2c([nH]n1-c1ccccc1)C[C@@H](C1CCCCC1)O[C@H]2c1ccc(F)cc1	8	·	·	·	·
COC(=O)c1ccc(NC(=O)CCCN2C(=O)NC(C)(C)C2=O)cc1	-1	·	·	·	2
COc1ccccc1NC(=O)c1sc2nc(-c3ccco3)ccc2c1N	24	8	10	4	42*
COc1ccc(CC(=O)NNC(=O)c2cc(C)oc2C)cc1OC	0	10	-6	-1	-5
COc1cc(Sc2ccc(C)cc2)c(OC)cc1N	7	47*	5	2	8
N#CCCN(C(=O)COC(=O)COc1ccc(Cl)cc1)c1ccccc1	-3	33	-10	-6	3
Cc1cc(-c2nnc3n2N=C(c2ccccc2)CS3)n[nH]1	-3	-1	-3	-2	2
CCCOc1ccc(/C=N/NC(=S)Nc2ccccc2[N+](=O)[O-])c(O)c1	·	5	15*	0	·
Cc1ccc(Nc2nnc(SCC(=O)c3ccc(Br)s3)s2)c(C)c1	10	-6	17*	3	13
CCCOc1ccc(NC(=O)C2CC(=O)N/C(=N/N=C(C)/C=C/c3ccc(N(C)C)cc3)S2)cc1 (centres undefined)	56*	22	8	3	·
NC(=S)N/N=C/c1coc2cc(Br)ccc2c1=O	10	3	-1	-2	42*
CCS(=O)(=O)N1Cc2ccccc2CC1C(=O)Nc1nnc(SCc2c(Cl)cccc2Cl)s1 (centres undefined)	25	-12	17*	0	26
CCN(c1cccc(C)c1)S(=O)(=O)c1ccc(-c2ccc(=O)[nH]n2)o1	0	3	4	-1	-8
O=C(CSc1ccc(Cl)cc1)NC(=O)c1ccccc1	1	-11	0	2	-4
COc1ccc(CN(C(=O)Cc2c[nH]c3ccccc23)C(C(=O)NC2CCCCC2)c2ccc(C)o2)cc1 (centres undefined)	16	-6	17*	8	1
COc1ccc(-c2cc3cccc(OC)c3oc2=O)cc1	-7	-11	4	3	1
O=C(Nc1nnc([C@@H]2C[C@H](O)[C@@H](CO)O2)s1)Nc1ccccc1F	-3	·	·	·	2

Assay outcomes as filed in PubChem BioAssay.
